{"source": "PubChem BioAssay AID1697", "about": "(The Scripps Research Institute Molecular Screening Center, 2009)", "note": "Some of the results follow. Unmarked numbers belong to inactive results. Active and inactive are the calls of the source.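 The calls were made as follows: active = percent activation above the mean of DMSO-only control wells plus 3 SD of those wells (cut at about 18% in these data); inactive = the rest.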", "data": [{"biological_target": "Neuropeptide Y receptor type 1 (Homo sapiens) (UniProt P25929)", "sequence (P25929 whole entry, looked up)": "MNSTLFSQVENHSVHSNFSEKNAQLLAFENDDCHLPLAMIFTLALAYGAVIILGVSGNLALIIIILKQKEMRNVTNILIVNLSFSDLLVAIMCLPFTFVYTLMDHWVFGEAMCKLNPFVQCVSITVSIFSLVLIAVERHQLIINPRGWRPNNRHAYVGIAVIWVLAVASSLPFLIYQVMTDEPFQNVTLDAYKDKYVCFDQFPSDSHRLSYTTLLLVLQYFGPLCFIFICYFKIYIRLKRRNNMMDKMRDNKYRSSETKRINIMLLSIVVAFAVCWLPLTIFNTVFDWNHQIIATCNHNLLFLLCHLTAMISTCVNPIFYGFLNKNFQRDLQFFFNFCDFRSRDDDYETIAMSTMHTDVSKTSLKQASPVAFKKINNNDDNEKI", "assay": "NPY-Y1 direct agonists without NPY, confirmation, counter-screen for NPY-Y1 potentiator project, cell-based, fluorescence (AID 1697);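 also: cells challenged with isoproterenol plus Ro 20-1724 with no NPY in test wells; Y1 agonism lowers isoproterenol-driven cAMP and reduces probe fluorescence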", "details": "HEK293 Y1-CNGC, membrane potential fluorescence, agonist mode; at 3.6 µM; active compounds read high", "values": [{"smiles": "O=C(c1cccs1)N1CCN(C(=O)N2CCOCC2)CC1", "activation": "-8.38%"}, {"smiles": "CN1C(=O)c2ccccc2C(C(=O)NCCCN2CCCC2)C1c1c[nH]c2ccccc12", "note": "(stereo unspecified)", "activation": "-3%"}, {"smiles": "CSc1nc(-c2ccco2)nn1C(=O)c1ccccc1Cl", "activation": "28.5% (active)"}, {"smiles": "COC(=O)c1ccc(NC(=O)CN(c2ccc(C)cc2)S(=O)(=O)c2c(C)n[nH]c2C)cc1", "activation": "45.3% (active)"}, {"smiles": "COCCn1nnnc1C(c1ccccc1Cl)N1CCN(c2ccccc2OC)CC1", "note": "(stereo unspecified)", "activation": "-0.37%"}, {"smiles": "Cc1ccccc1NCC(=O)N/N=C\\c1ccc([N+](=O)[O-])s1", "activation": "40% (active)"}, {"smiles": "COC(=O)c1sc(-c2ccc(C(C)(C)C)cc2)cc1NC(=O)/C=C/C(=O)O", "activation": "26.9% (active)"}, {"smiles": "CC1=C/C(=N\\OS(=O)(=O)c2ccccc2)C=CC1=O", "activation": "14.2%"}, {"smiles": "O=[N+]([O-])c1cc(Cl)cc(/C=N/NC(=S)Nc2cc(S(=O)(=O)N3CCOCC3)ccc2Cl)c1O", "activation": "77% (active)"}, {"smiles": "Cc1cccc(OCC(O)CN2CCN(CCN3C(=O)c4cccc5cccc(c45)C3=O)CC2)c1C", "note": "(stereo unspecified)", "activation": "45.1% (active)"}, {"smiles": "O=C1/C(=C/c2coc3ccc(O)cc3c2=O)SC(=S)N1c1ccccc1", "activation": "16.8%"}, {"smiles": "N#Cc1ccc(C(=O)Nc2nc(-c3cccs3)c(C(=O)C(F)(F)F)s2)cc1", "activation": "-33.9%"}, {"smiles": "O=C(Nc1ccccc1C(F)(F)F)c1cc(-c2ccc(O)cc2)on1", "activation": "9.5%"}, {"smiles": "CCn1c2ccccc2c2cc(NC(=O)Nc3ccc([N+](=O)[O-])cc3C)ccc21", "activation": "11.8%"}, {"smiles": "CC(=O)c1ccc(NC(=O)C2CC(=O)Nc3nc4ccccc4n32)cc1", "note": "(stereo unspecified)", "activation": "38% (active)"}, {"smiles": "O=C(Nc1ccc2c(c1)CCC2)c1cccc(S(=O)(=O)Nc2ccccc2Cl)c1", "activation": "3.19%"}]}]}
